Where “and” joins values, the source holds several entries; their conditions need not be identical. Equal entries are not always repeated. Screen size: about 69,000 compounds; about 2,600 (3.8%) were called active. Rule as the data show it: active = activity change below about -70% (passing the limit was not always enough); inconclusive = no clear call, values can overlap the other calls. The full list was thinned out, with actives kept by preference.
Assay: inhibitors of Toxoplasma growth in IFN-γ-primed hosts – cell-based, primary screen (AID 1259416);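 also: host cells are HeLa cells infected with Toxoplasma gondii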
Settings: Toxoplasma gondii growth in IFN-gamma-treated host cells; hits give low values; concentration not given here
With `O=C(O)C1CSC(C2CC=CCC2)N1` (stereo unspecified) the activity change, negative = inhibition was 3.83% (inactive).
For `COCc1ncn2c1CN(C(=O)c1cnc(C)cn1)CCC2`, the activity change, negative = inhibition was 16.2% (inactive).
For `O=C(Cn1ncc2c(N3CCN(c4ccccc4)CC3)ncnc21)Nc1ccc(Cl)cc1`, the activity change, negative = inhibition was -12.8% (inactive).
In the case of `CN(CC1Cc2ccccc2O1)S(=O)(=O)NCc1ccccc1` (stereo unspecified), the activity change, negative = inhibition is reported as 0.376% (inactive).
With `COc1ccc(C)cc1NC(=O)C(=O)NCCc1sc(-c2ccc(F)cc2)nc1C` the activity change, negative = inhibition was 0.139% (inactive).
In the case of `CN1CC[C@H](c2c(O)cc(O)c3c(=O)cc(-c4ccccc4Cl)oc23)[C@H](O)C1`, the activity change, negative = inhibition is reported as -76.7% (active).
For `Cc1ccc(-c2nc(Cn3nnc(C(=O)NCc4ccccn4)c3C)c(C)o2)cc1`, the activity change, negative = inhibition was -57.8% (inactive).
With `CNc1ccc(Cl)cc1C(=O)NCCN(C)S(C)(=O)=O` the activity change, negative = inhibition was -31% (inactive).
With `O=C1CCc2cc(S(=O)(=O)Nc3cccc(Cl)c3)cc3c2N1CC3` the activity change, negative = inhibition was -27.2% (inactive).
In the case of `Cc1ccc(C(=O)NC(=S)Nc2cccc(NC(=O)c3ccccc3)c2)cc1C`, the activity change, negative = inhibition is reported as -63.6% (inactive).
With `O=S(=O)(c1ccc2c(c1)OCCO2)N1CCN(c2ccc(C(F)(F)F)cn2)CC1` the activity change, negative = inhibition was -88% (active).
With `C=Cc1cccc(CN2CCC3(CCCN(C(=O)CCOC)C3)C2)c1` (stereo unspecified) the activity change, negative = inhibition was -2.67% (inactive).
For `Cc1nn(C)c(C)c1CCC(=O)NCc1ccccc1-n1ccnc1C`, the activity change, negative = inhibition was -6.3% (inactive).
For `CCC(c1ccccn1)N(C)C1CCNCC1` (stereo unspecified), the activity change, negative = inhibition was 16.8% (inactive).
With `CNC[C@H]1OCCCC[C@@H](C)Oc2ccc(NS(=O)(=O)c3ccc(F)cc3)cc2C(=O)N([C@H](C)CO)C[C@H]1C` the activity change, negative = inhibition was 193% (inactive).
In the case of `O=C(Nc1cccc(Cl)c1)c1c(O)c2cccnc2n(-c2ccc(F)cc2)c1=O`, the activity change, negative = inhibition is reported as 195% (inactive).
For `CC[C@H]1CN(C(=O)CCc2cnccn2)CC[C@@]1(C)O`, the activity change, negative = inhibition was -44.1% (inactive).
With `CCc1ccccc1NC(=O)Cn1ncc2c(N(CC)CC)ncnc21` the activity change, negative = inhibition was -34.2% (inactive).
With `CC1CCN(c2ncnc3c2cnn3CC(=O)Nc2cc(F)cc(F)c2)CC1` the activity change, negative = inhibition was -68.2% (inactive).
In the case of `CCc1c2c(nc3ccc(O)cc13)-c1cc3c(c(=O)n1C2)COC(=O)[C@]3(O)CC`, the activity change, negative = inhibition is reported as -86.3% (active).
With `CS(=O)(=O)Nc1ccc(-n2cnc(-c3ccccc3)c2)cn1` the activity change, negative = inhibition was 11.6% (inactive).
With `O=S(=O)(c1ccccc1)N1CC2CN(Cc3ccc(O)cc3)CC2C1` (stereo unspecified) the activity change, negative = inhibition was -5.71% (inactive).
With `CC(C)c1cc(C(=O)NCCCc2nc3ccccc3n2C)n(C)n1` the activity change, negative = inhibition was -0.0637% (inactive).
With `CCCNc1ncc(-c2nccn2CC2CCOCC2)cn1` the activity change, negative = inhibition was 0.573% (inactive).
For `O=C(O)CC1(CC(=O)Nc2ccc(N3CCCCC3)cc2)CCCCC1`, the activity change, negative = inhibition was 96.8% (inactive).
With `CN(C)S(=O)(=O)c1ccc2c(c1)cc(C(=O)NCc1cccc(F)c1)n2Cc1ccncc1` the activity change, negative = inhibition was 104% (inactive).
With `COc1ccc(-c2nc3c(s2)CN(S(=O)(=O)c2cccc(Cl)c2C)CC3)cc1` the activity change, negative = inhibition was -94.8% (active).
For `CCn1nc(C)c(NC(=O)CN2CCC(Oc3ncccn3)CC2)c1C`, the activity change, negative = inhibition was -9.88% (inactive).
With `CCC(NC(=O)CCn1c(C)cc2ccccc21)c1cccnc1` (stereo unspecified) the activity change, negative = inhibition was 0.306% (inactive).
For `COc1ccc(-c2cc(C)cnc2-n2cnnc2)cn1`, the activity change, negative = inhibition was 4.46% (inactive).
In the case of `Cc1ccc(NC(=O)NCC(c2cccnc2)c2c[nH]c3ccccc23)cc1F` (stereo unspecified), the activity change, negative = inhibition is reported as 41.3% (inactive).
With `CC(=O)N1CCn2c(-c3cnn(C)c3)cnc2C12CCN(S(=O)(=O)C1CC1)CC2` the activity change, negative = inhibition was 7.11% (inactive).
In the case of `NC(=O)Cc1csc(NC(=O)c2ccc3nc(C(F)(F)F)[nH]c3c2)n1`, the activity change, negative = inhibition is reported as -8.79% (inactive).
In the case of `Cc1ccc(CN2CCC3(CC2)CC(NC(=O)C2CC2)CCO3)cc1C` (stereo unspecified), the activity change, negative = inhibition is reported as -5.15% (inactive).
With `Cc1nc([C@@H]2C[C@H]3CCN(Cc4sccc4C)C[C@@H]3O2)no1` the activity change, negative = inhibition was 95.8% (inactive).
For `O=C(CC1Nc2c3ccccc3nc(=S)n2C1=O)N1CCN(c2ccc(Cl)cc2)CC1` (stereo unspecified), the activity change, negative = inhibition was -16.2% (inactive).
With `Cc1cnc(CN(C)C(=O)C(C)(C)NC(=O)c2cccs2)[nH]1` the activity change, negative = inhibition was -13.9% (inactive).
With `Cc1cc(-c2ccccc2CN2CCOCC2)ccc1NC(=O)c1cccnc1` the activity change, negative = inhibition was -6.76% (inactive).
For `O=C1CCCN1CC1CN(Cc2ccccn2)Cc2nccn2C1` (stereo unspecified), the activity change, negative = inhibition was -70.8% (active).
For `COc1cccc(-n2c(=O)c(C(=O)NC(C)c3ccccc3)c(O)c3cccnc32)c1` (stereo unspecified), the activity change, negative = inhibition was -12.7% (inactive).
With `Cc1oc(-c2ccc(NC(=O)c3ccc(C(C)(C)C)cc3)cc2)nc1Cn1cccn1` the activity change, negative = inhibition was -96.9% (active).
In the case of `C/C(=N/N1CCN(Cc2cccc3ccccc23)CC1)c1cccnc1`, the activity change, negative = inhibition is reported as -96% (active).
With `COC(=O)c1cc2n(n1)CCCN(C(=O)COc1ncnc3ccccc13)C2` the activity change, negative = inhibition was 2.6% (inactive).
With `O=C(/C=C/c1ccc2c(c1)OCO2)NCc1ccc(F)cc1` the activity change, negative = inhibition was 2.56% (inactive).
With `O=C(Cc1ccc(F)cc1)N1CC[C@@H](O)[C@@H]1Cc1ccccc1` the activity change, negative = inhibition was -30.4% (inactive).
With `O=S(=O)(c1ccc(F)c(F)c1)N1CCC2(CC1)Nc1ccc(Cl)cc1-n1cccc12` the activity change, negative = inhibition was 17.6% (inactive).
In the case of `COc1ccc2c(C3C(=O)c4ccccc4C3=O)nccc2c1`, the activity change, negative = inhibition is reported as -108% (active).
For `Cc1ccc(S(=O)(=O)Nc2ccc3c(c2)C(=O)N([C@H](C)CO)C[C@@H](C)[C@H](CN(C)S(=O)(=O)c2cccs2)OCCCC[C@@H](C)O3)cc1`, the activity change, negative = inhibition was -131% (active).
For `CN1C(=O)c2cc(NC(=O)C3CCOCC3)ccc2OC[C@@H]2O[C@H](CC(=O)NCc3ccccc3F)CC[C@H]21`, the activity change, negative = inhibition was 11.5% (inactive).
With `COCCN(Cc1cccs1)C(=O)c1ccncc1Cl` the activity change, negative = inhibition was 3.28% (inactive).
For `COc1cccc(C(=O)Nc2ccc(-c3nc(Cn4nc(C)c(C)c4C)c(C)o3)cc2)c1`, the activity change, negative = inhibition was -97.6% (active).
In the case of `CN(C)C(=O)N1CCc2ncnc(C3CCOC3)c2CC1` (stereo unspecified), the activity change, negative = inhibition is reported as 1.98% (inactive).
In the case of `Cc1nc(N)nc(C)c1CC(=O)N1CCC2(CCOCC2)CC1`, the activity change, negative = inhibition is reported as -82.2% (active).
With `COc1cccc(NC(=O)N2CCC3(CC2)CC(=O)c2ccccc2O3)c1` the activity change, negative = inhibition was -5.86% (inactive).
In the case of `Cc1sccc1C(=O)N1CCC2(CC1)CC(NS(C)(=O)=O)C2`, the activity change, negative = inhibition is reported as 6.5% (inactive).
With `O=C(O)CCC(=O)N1CC2CCC(C1)N2C(=O)c1ccco1` the activity change, negative = inhibition was 61.2% (inactive).
With `O=C(O)CSc1nnc(-c2ccn[nH]2)n1-c1ccccc1Cl` the activity change, negative = inhibition was 55.4% (inactive).
With `COC(=O)c1cc2n(n1)CCN(S(=O)(=O)c1ccc(C)cc1OC)C2` the activity change, negative = inhibition was -2.93% (inactive).
With `C[C@@H]1CN([C@H](C)CO)C(=O)c2cccc(NC(=O)NC3CCCCC3)c2O[C@H]1CN(C)Cc1ccc(C(F)(F)F)cc1` the activity change, negative = inhibition was -74.3% (active).
With `CCc1cnc(N2[C@H](C#N)[C@H](c3ccccc3-c3ccccc3C)[C@H]2CO)s1` the activity change, negative = inhibition was 18.5% (inactive).
With `Clc1cccc(CN2CC3CCCC(C2)C3N2CCOCC2)c1Cl` (stereo unspecified) the activity change, negative = inhibition was 9.4% (inactive).
With `CC(C)C(=O)NS(=O)(=O)c1ccc(NC(=O)c2ccccc2)cc1` the activity change, negative = inhibition was 5.8% (inactive).
In the case of `Cc1ccc(C(=O)Nc2ccc(-c3nc(-c4ccc(C)cc4)co3)cc2)cc1`, the activity change, negative = inhibition is reported as 42.6% (inactive).
For `CC(C)c1noc(C2CCCN(C(=O)c3cccc4ccnn34)C2)n1` (stereo unspecified), the activity change, negative = inhibition was 88% (inactive).
For `COCCN1CC[C@@H]2C[C@@H](C(=O)N3CCCCO3)O[C@@H]2C1`, the activity change, negative = inhibition was -6.09% (inactive).
In the case of `COCC(=O)Nc1ccc(-c2nc(Cn3nc(C)cc3C)c(C)o2)cc1`, the activity change, negative = inhibition is reported as -41.3% (inactive).
In the case of `O=C(COc1ccccc1Cl)Nc1ccc(Oc2ccc(F)cc2)c(C(F)(F)F)c1`, the activity change, negative = inhibition is reported as -7.01% (inactive).
With `CNC1(c2nnnn2CCOC(=O)Nc2ccc(Cl)cc2)CCCC1` the activity change, negative = inhibition was 93.6% (inactive).
In the case of `Clc1ccc(C(Cn2ccnc2)OCc2ccsc2Cl)c(Cl)c1` (stereo unspecified), the activity change, negative = inhibition is reported as -59.6% (inactive) and 3.6% (inactive).
For `O=C(c1cc(COc2c(F)cccc2F)on1)N1CCCC1c1ccco1` (stereo unspecified), the activity change, negative = inhibition was 1.77% (inactive).
In the case of `O=C(N[C@H]1C[C@H]2C(=O)NCC(=O)N2C1)c1cccc(Cn2cccn2)c1`, the activity change, negative = inhibition is reported as -5.16% (inactive).
For `CNc1cc(-c2cc(C(C)C)nc(C(F)(F)F)n2)c2cc[nH]c2n1`, the activity change, negative = inhibition was -83.6% (active).
With `CC(C(=O)NCc1ccccc1F)N(c1ccccc1)S(C)(=O)=O` (stereo unspecified) the activity change, negative = inhibition was 12.1% (inactive).
With `COc1ccc2c3c(n(C)c2c1)[C@@H](CO)N(C)CC31CN(S(=O)(=O)c2cccs2)C1` the activity change, negative = inhibition was 36% (inactive).
For `COc1cccc(CC2(CO)CCN(c3ncnc4sccc34)CC2)c1`, the activity change, negative = inhibition was -61.2% (inactive).
In the case of `O=C(COC(=O)c1ccc(Cl)nc1)NCc1ccc2c(c1)OCO2`, the activity change, negative = inhibition is reported as 8.52% (inactive).
For `CCc1nnc(CN(CC)C(=O)c2cccc(-c3ccc(C)o3)c2)o1`, the activity change, negative = inhibition was 0.889% (inactive).
With `CCCCCC(O)c1cccc(OCc2ccc3ccccc3n2)c1` (stereo unspecified) the activity change, negative = inhibition was 74.5% (inactive) and 28.6% (inactive).
With `CC(C)N1CCN(C(=O)c2csc(-c3ccc(N4CCCC4)nc3)n2)CC1` the activity change, negative = inhibition was -27.3% (inactive).
In the case of `CC(C)CN1CC[C@H]2[C@H](CC1)S(=O)(=O)CCN2C(=O)c1ccccc1`, the activity change, negative = inhibition is reported as 3.93% (inactive).
In the case of `Cc1cc(C)c2c(-n3cccc3)c(C(=O)c3ccc(Cl)cc3)sc2n1`, the activity change, negative = inhibition is reported as -91.8% (active).
With `Cn1nnc(-c2ccc(C(=O)NC(CN3CCCCC3)c3ccccc3)cc2)n1` (stereo unspecified) the activity change, negative = inhibition was -0.396% (inactive).
With `C[C@@H]1CN([C@H](C)CO)C(=O)c2cccc(NC(=O)c3ccc(-c4nccs4)cc3)c2O[C@@H]1CN(C)C(=O)Nc1ccc(C(F)(F)F)cc1` the activity change, negative = inhibition was -77.7% (active).
With `Brc1ccc(CSc2cccc3cccnc23)cc1` the activity change, negative = inhibition was -110% (active).
With `O=C(CC1CC1)N1CC[C@@H]2[C@H](CO)Nc3ccc(-c4ccc(F)cc4)cc3[C@@H]21` the activity change, negative = inhibition was -30.6% (inactive).
For `CCOC(=O)c1nc(N2CCC(c3ccccc3)C2)c2ccccc2n1` (stereo unspecified), the activity change, negative = inhibition was 11.8% (inactive).

From PubChem BioAssay AID1259416 (Broad Institute, 2018)
